The values below come from PubChem BioAssay AID2253 (Southern Research Specialized Biocontainment Screening …, 2010).

The structures appear in SMILES notation. The campaign covered roughly 2,200 compounds. About 1,300 (59%) were called active. The rule behind the calls is not given here. So high a share suggests a set chosen from earlier hits. Only a sample is shown. Results with a measured potency or affinity are listed apart.

The assay in a line: THP-1 cell cytotoxicity, dose response, cytotoxicity control for Salmonella PhoP regulon inhibitors, S. typhimurium screen hits (AID 2253). As to conditions: THP-1 viability, CellTiter-Glo luminescence, 72 h; series mostly up to 50 µM.
For the compound `CCCCCOc1ccc(NC(=O)C(=O)NCCC2=CCCCC2)cc1`, the compound was called inactive.
`O=C(CSc1nncs1)Nc1ccc2c(c1)OCCO2`: the compound was called inactive.
The result for `CC(O)CNc1cc(N)c([N+](=O)[O-])cc1[N+](=O)[O-]` (stereo not drawn) reads “inactive”; that for `CCNC(=O)COC(=O)CCC(=O)c1cccs1`, “inactive”.
Take `COCCNS(=O)(=O)c1cccn1-c1ncc(C(F)(F)F)cc1Cl`: the outcome was inactive.
The result for `Cc1cc(C)cc(-n2nc(C)cc2N)c1` reads “inactive”.
The value for `CCOC(=O)CN1C(=O)C(C)(C)Oc2ccc(C(=O)Nc3ccccc3OC)cc21` was “inactive”; that for `Cc1cccc(NC(=O)CCC(=O)OCc2ccc(Br)cc2)c1` was “inactive”; that for `O=C(O)C1CCC(N2C(=O)C3CCCCC3C2=O)CC1` (stereo not drawn) was “inactive”.
Consider `COC(=O)c1ccc(CSc2nnnn2-c2ccccc2)o1`, for which the outcome was inactive.
Regarding `Cc1ccccc1-n1nc(-c2ccc(N)cc2)cc1N`, the compound was called inactive.
Take `Cc1cc(CNC(=O)Nc2ccc3c(c2)OCO3)nn1C`: the result was inactive.
The result for `O=C(CSCc1ccccc1)Nc1ccc2c(c1)OCO2` reads “inactive”.
For the compound `CC(=O)c1cccc(NC(=O)Nc2cc3sccc3n2C)c1`, the result was inactive.
Regarding `O=C(NCc1ccccn1)Nc1cccc(Cl)c1`, the compound was called inactive.
The value for `CN(C)C(CNC(=O)Nc1cccc(Cl)c1)c1cccnc1` (stereo not drawn) was “inactive”; that for `CC(=O)c1cccc(NC(=O)Nc2cccs2)c1` was “inactive”; that for `Cc1ccccc1CS(=O)(=O)c1snnc1C` was “inactive”.
The value for `CCOC(=O)c1cnc2ccccc2c1Nc1ccc2c(c1)OCCO2` was “inactive”; that for `CCOC(=O)c1cnc2ccc(OC)cc2c1Nc1ccc2c(c1)OCCO2` was “inactive”.
The result for `Cc1cc(Nc2ccccc2F)n2ncnc2n1` reads “inactive”; that for `N/C(=N\OC(=O)Nc1ccc(Cl)cc1)c1ncc(C(F)(F)F)cc1Cl`, “inactive”.
Consider `Cc1nn(-c2ncc(C(F)(F)F)cc2Cl)c(=O)n1-c1cccc(Cl)c1`, for which the compound was classed as inactive.
The result for `CCCCNC(=O)OC1CCS(=O)(=O)C1` (stereo not drawn) reads “inactive”; that for `Cc1ccc2nc(-c3ccc(Br)o3)oc(=O)c2c1`, “inactive”.
The value for `COC(=O)C1=C(C)N(C)C(=O)/C1=C\c1ccco1` was “inactive”; that for `C=CC1=C(C(=O)O)N2C(=O)[C@@H](NC(=O)/C(=N\O)c3csc(N)n3)[C@H]2SC1` (stereo in doubt) was “inactive”.
The value for `O=C1CC(SCc2nc3ccccc3[nH]2)C(=O)N1c1ccc(Cl)cc1` (stereo not drawn) was “inactive”; that for `O=C(NC1CCCCC1)C(c1ccncc1)N(CC1CCCO1)C(=O)C(F)(F)F` (stereo not drawn) was “inactive”; that for `Cn1cccc1CC(=O)NNC(=S)Nc1ccc(Cl)cc1` was “inactive”.
For the compound `O=C(Nc1ccc(Cl)cc1)N1CC=CCC1`, the outcome was inactive.
Regarding `CCC(CC)c1nnc(NC(=O)Oc2ccccc2)s1`, the outcome was inactive.
The result for `CCN(CC(=O)N1CCN(Cc2ccccc2)CC1)S(=O)(=O)c1ccc(F)cc1` reads “inactive”.
The result for `S=C(Nc1ccc2snnc2c1)N1CCN(c2ccccn2)CC1` reads “inactive”; that for `Cc1ccccc1NC(=O)Nc1cccs1`, “inactive”.
For `CCN(CC)CCN(Cc1cc2cc3c(cc2[nH]c1=O)OCCO3)C(=O)NC1CCCCC1`, the compound was classed as inactive.
The result for `COc1ccccc1NC(=S)NC(=O)C(C)(C)C` reads “inactive”; that for `Nc1ccc2oc3ccccc3c2c1`, “inactive”; that for `Nc1ccc2c(c1)C(=O)N(CC1CCCO1)C2=O` (stereo not drawn), “inactive”.
The result for `CCOC(=O)c1cn(CC)c2cc(N3CCOCC3)c(F)cc2c1=O` reads “inactive”; that for `CCCc1cc(N2CCN(c3ccccn3)CC2)n2nc(C)c(-c3ccccc3)c2n1`, “inactive”.
The result for `CCCN(CCC)CCCNS(=O)(=O)c1ccc2c(c1)oc(=O)n2C` reads “inactive”; that for `COC(=O)Cn1c(C)nc2ccccc21`, “inactive”; that for `O=C(O)CCc1nn2c3ccccc3n(CC(=O)c3ccccc3)c2nc1=O`, “inactive”.
With `CSc1nsc(SCC(=O)Nc2ccc(C(C)=O)cc2)n1`, the compound was called inactive.
The result for `CCCc1nc2c(o1)CC(CC(C)SCC)CC2=O` (stereo not drawn) reads “inactive”; that for `Cc1cc(Oc2ccc(-c3nnc(-c4ccccc4)o3)cc2[N+](=O)[O-])ccc1Cl`, “inactive”; that for `C=CCOc1ccc(Br)cc1/C=N/O`, “inactive”.
The result for `CCOC(=O)CCCNC(=O)COC(=O)CCC(=O)c1ccc(F)cc1` reads “inactive”; that for `COc1ccccc1N1CCN(C/C(O)=C(\C#N)c2nc(-c3ccccc3)cs2)CC1`, “inactive”.
The value for `Cc1cc(C)nc(NC(=O)Cc2cccs2)n1` was “inactive”.
As to `Cc1oc(CC(C)C)c(CN2CCCC2)c1C(=O)O`, the call was inactive.
The value for `O=C(O)C1(P(=O)(c2ccccc2)c2ccccc2)CCC1` was “inactive”; that for `O=C(O)CCc1nnc2n(Cc3ccc(F)cc3)c(=O)c3ccccc3n12` was “inactive”.
The value for `CC1Cc2ccccc2N1C(=O)COC(=O)c1ccc(S(=O)(=O)N(C)C)cc1` (stereo not drawn) was “inactive”; that for `CCSc1nc(C2CC2)cc(-c2cccs2)c1C#N` was “inactive”.
The value for `Cc1ccc(-n2nc(-c3ccc(N)cc3)cc2N)cc1` was “inactive”.
With `O=c1cc(O)nc(SCc2ccccc2Cl)[nH]1`, the result was inactive.
The result for `O=C(O)CCS(=O)(=O)c1ccc(-c2ccccc2)cc1` reads “inactive”; that for `Cc1c(Cl)cccc1NC(=O)CSCC(N)=O`, “inactive”.
The result for `O=C(NC(NC(=S)Nc1ccc(Cl)cc1)C(Cl)(Cl)Cl)c1ccco1` (stereo not drawn) reads “inactive”; that for `CCC(C)NC(=O)c1cn(CC)c2cc(N3CCN(C)CC3)c(F)cc2c1=O` (stereo not drawn), “inactive”.
The result for `NC(=O)C1(NC(=O)[C@@H]2CC3(CC(c4cccc(NC(=O)[C@@H]5CCC(=O)N5)c4)=NO3)CN2C(=O)Cc2ccc(Cl)cc2)CC1` (stereo partly drawn) reads “inactive”; that for `COCCNC(=O)c1ccc(C(=O)NCCOC)s1`, “inactive”; that for `CCOC(=O)N1CCN(C(=O)c2ccc(NC(=O)c3ccc(C)cc3)cc2)CC1`, “inactive”.
As for `Cc1nnc(SC(C)C(=O)Nc2ccc(S(=O)(=O)N3CCCCCC3)cc2)s1` (stereo not drawn), the result was inactive.
With `COc1cc(S(=O)(=O)N2CCCCC2)ccc1NC=O`, the compound was called inactive.
The value for `CCn1cc(C(=O)OCC(=O)Nc2ccc(S(=O)(=O)N3CCCC3)cc2)c(=O)c2ccc(C)nc21` was “inactive”.
The result for `O=C(CCC(=O)c1cccs1)OCC(=O)N1CCN(S(=O)(=O)c2ccccc2)CC1` reads “inactive”; that for `O=C(OCC(=O)c1ccc(S(=O)(=O)N2CCCC2)cc1)C1=COCCO1`, “inactive”.
The result for `Cc1cc(C)c2c(=O)[nH]c(SCC(=O)Nc3ccc(N(C)C)cc3)nc2n1` reads “inactive”; that for `Cc1cccc(C(=O)O/N=C2\CCSc3ccc(C)cc32)c1`, “inactive”; that for `CC1(C)CC(=O)C(C=Nc2ccc(Cl)cn2)=C(O)C1`, “inactive”.
On to `CN1CCN(c2cc3c(cc2F)c(=O)c(C(=O)O)cn3CCF)CC1`, for which the compound was called inactive.
`Cc1cc(C(=O)NCc2ccco2)no1`: the result was inactive.
For `CC(C)(C)NS(=O)(=O)c1ccc(CCC(=O)N2CCOCC2)cc1`, the outcome was inactive.
The value for `CCOC(=O)C1=C(c2ccccc2)N=C2SCC(=O)N2C1c1ccc(O)c(OC)c1` (stereo not drawn) was “inactive”.
The value for `COc1ccc(-c2csc(NC(=O)C3CCCO3)n2)cc1` (stereo not drawn) was “inactive”; that for `COc1ccc(-c2nnc(SCC(=O)NCc3ccco3)o2)cc1` was “inactive”.
The result for `CCN(C(C)=O)c1nc(CSc2nnc(NC(C)C)s2)cs1` reads “inactive”.
For `COc1ccc(/C=N/NC(=O)c2ccc3c(c2)OCCO3)cc1[N+](=O)[O-]`, the outcome was inactive.
With `O=C(CN1CCCCCC1)Nc1cccc(Br)c1`, the result was inactive.
The value for `O=C(CN1CCCCC1)Nc1cccc(Br)c1` was “inactive”; that for `O=C(c1cccc(S(=O)(=O)N2CCOCC2)c1)N1CCCC1` was “inactive”.
As to `CCOC(=O)C1=CSC2=NS(=O)(=O)CCN12`, the outcome was inactive.
`CC(=O)N1CCC(N(CCN2CCOCC2)C(=S)Nc2cccc(C)c2C)CC1`: the outcome was inactive.
The value for `O=c1cc(CSc2nc(NCc3ccccc3)c3ccccc3n2)nc2ccc(Cl)cn12` was “inactive”.
As for `CNc1ncc(Cc2ccccc2)s1`, the compound was called inactive.
On to `Cc1nc(N2CCN(Cc3ccccc3)CC2)nc2c1C(=O)CC(C)C2` (stereo not drawn), for which the compound was classed as inactive.
The value for `CCOC(=O)c1ccc(NC(=O)Nc2cc(C)on2)cc1` was “inactive”.
The value for `CCOC(=O)Nc1ccc(C)cc1C` was “inactive”; that for `CCOC(=O)C1CCCN(C(=O)c2sc3nc(C)nc(N4CCOCC4)c3c2C)C1` (stereo not drawn) was “inactive”; that for `CCCCNC(=O)Oc1cccc(N2CCCC2=O)c1` was “inactive”.
The result for `CCCOc1ccc(C(=O)CCC(=O)OCC(=O)N2CC(=O)Nc3ccccc32)cc1` reads “inactive”; that for `O=S1(=O)C=CC(Nc2ccccc2)C1` (stereo not drawn), “inactive”.
As for `CC(C)N(Cc1nc(-c2ccccc2)no1)C(=O)CN(C)S(=O)(=O)c1ccccc1`, the compound was classed as inactive.
For the compound `C[C@H]1COc2c(N3CCN(C)CC3)c(F)cc3c(=O)c(C(=O)O)cn1c23`, the result was inactive.
The value for `Cc1ccc(Oc2nnc(-c3ccccc3)c3ccccc23)cc1` was “inactive”; that for `Cc1nc(-c2ccccc2)cc(=O)[nH]1` was “inactive”; that for `COC(=O)c1cc(C#N)c(Oc2cccc(C)c2C)nc1C` was “inactive”.
Consider `COc1ccc(NC(=O)ON=C2c3ccccc3-c3ccccc32)cc1`, for which the outcome was inactive.
Turning to `NC(=O)c1ccccc1N=Cc1ccccn1`, the compound was classed as inactive.
The result for `Cc1ccc(C(=O)Nc2ccccc2C(N)=O)o1` reads “inactive”; that for `Cc1scc(C(=O)O)c1-c1c(C(=O)O)csc1C`, “inactive”; that for `CN(CC(=O)NCc1cccc(F)c1)C(=O)c1ccco1`, “inactive”.
The value for `COc1cc(OC)c(C(=O)Nc2ccc(S(=O)(=O)Nc3ncccn3)cc2)cc1OC` was “inactive”.
The value for `COC(=O)c1ccc(Sc2ccccc2NS(=O)(=O)c2ccc(C)cc2)nc1` was “inactive”.
For `N/C(=N\c1nc2ccccc2o1)NC(=O)c1ccccc1F`, the compound was classed as inactive.
As for `CCCOc1ccc(/C=N/O)cc1`, the result was inactive.
The result for `CC(=O)NC12CC3CC(C1)CC(C(=O)OCC(=O)c1ccc4c(c1)OCCO4)(C3)C2` reads “inactive”; that for `O=C1CN(C(=O)COC(=O)CCC(=O)c2ccc3c(c2)OCCO3)c2ccccc2N1`, “inactive”.
Turning to `Cn1c(NCc2cccs2)nc2ccccc21`, the compound was classed as inactive.
Take `O=C(CSC1CCCCC1)Nc1ccccc1Br`: the result was inactive.
Turning to `CN1CCN(S(=O)(=O)c2ccc(N)cc2)CC1`, the result was inactive.
The result for `COc1cc(C=O)ccc1OCCCOc1ccccc1[N+](=O)[O-]` reads “inactive”; that for `O=C(CNC(=O)c1ccco1)OCC(=O)c1ccc2c(c1)CCCC2`, “inactive”; that for `CC(C)(C)C1CCC2(CC1)Nc1cccc3cccc(c13)N2`, “inactive”.
The value for `Cc1ccc(C(=O)NCC(=O)OCC(=O)N2CCCc3ccccc32)cc1` was “inactive”.
